Experimental data: PubChem BioAssay (NCATS)
Inconclusive results are not listed. Active and inactive are the calls of the source. The call rests on the fitted dose curve; in most records, active means well fitted curve in the direction sought with a large enough effect; inconclusive means small, poorly fitted or top-dose-only effect, or another doubt; inactive means no such curve, though single readings can be large; an effect the other way counts as inactive or inconclusive.

Key:
[1] = qHTS of pediatric cancer cell lines to identify multiple opportunities for drug repurposing: Primary screen for SJ-GBM2 cells (AID 1347091)
Method in brief: (§1)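 Eight- or eleven-point concentration series, 48 h treatment at 37 degrees C in growth media; readout CellTiter-Glo luminescence. Potency and efficacy were taken from the concentration-response curves.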

[2] = qHTS of pediatric cancer cell lines to identify multiple opportunities for drug repurposing: Primary screen for A673 cells (AID 1347092); further: nearly all actives have a fitted effect of over 45% in size
Method in brief: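 Luminescence from CellTiter-Glo, taken after 15 min at room temperature, served as the proxy for metabolically active cells following 48 h treatment. Both potency and efficacy were taken from curves fitted to the titration data.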

[3] = qHTS of pediatric cancer cell lines to identify multiple opportunities for drug repurposing: Primary screen for NB-EBc1 cells (AID 1347095)
Method in brief: (§2)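 Cells seeded at 500-1,000 cells/well in growth media, rested 5 hours at 37 degrees C, 5% CO2, then dosed; MIPE compounds at 11-point (from 0.78 nM) and NPC at 8-point (from 0.59 nM) final concentrations. Viability by CellTiter-Glo luminescence after 48 hours.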

[4] = qHTS of pediatric cancer cell lines to identify multiple opportunities for drug repurposing: Primary screen for Saos-2 cells (AID 1347097); further: nearly all actives have a fitted effect of over 40% in size
Method in brief: as §2

[5] = qHTS of pediatric cancer cell lines to identify multiple opportunities for drug repurposing: Primary screen for SK-N-SH cells (AID 1347098); further: nearly all actives have a fitted effect of over 65% in size
Method in brief: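 Cells (500-1,000/well) rested 5 h, then received compounds for 48 h; metabolically active cells were measured by CellTiter-Glo luminescence. Final concentrations spanned up to 46 µM (MIPE, 11-point) or 0.59 nM-46 µM (NPC, 8-point) in primary screens, 11-point in follow-ups.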

[6] = qHTS of pediatric cancer cell lines to identify multiple opportunities for drug repurposing: Primary screen for TC32 cells (AID 1347089); further: nearly all actives have a fitted effect of over 60% in size
Method in brief: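 qHTS, TC32, 48 h drug treatment, CellTiter-Glo luminescence as a proxy for metabolically active cells; primary top concentration 46 µM (MIPE 11-pt, NPC 8-pt); confirmatory 11-pt.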

[7] = qHTS of pediatric cancer cell lines to identify multiple opportunities for drug repurposing: Primary screen for SK-N-MC cells (AID 1347093)
Method in brief: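 Metabolically active cells were quantified by ATP-dependent luminescence (CellTiter-Glo, 15 min at room temperature) following 48 h treatment. Cells had been plated at 500-1,000 per well and settled for 5 h beforehand.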

[8] = qHTS of pediatric cancer cell lines to identify multiple opportunities for drug repurposing: Primary screen for BT-37 cells (AID 1347094)
Method in brief: as §2

[9] = qHTS of pediatric cancer cell lines to identify multiple opportunities for drug repurposing: Primary screen for DAOY cells (AID 1347090); further: nearly all actives have a fitted effect of over 55% in size
Method in brief: as §1

[10] = qHTS of pediatric cancer cell lines to identify multiple opportunities for drug repurposing: Primary screen for U-2 OS cells (AID 1347096); further: nearly all actives have a fitted effect of over 50% in size
Method in brief: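 Cells (500-1,000/well) in growth media were settled 5 h at 37 degrees C, then given compounds for 48 h. Viability was read as CellTiter-Glo luminescence. Primary runs used MIPE at 11 points (0.78 nM-46 µM) and NPC at 8 points (0.59 nM-46 µM); follow-ups used 11 points.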

Measured: Potency
Potency means the concentration at half of the fitted maximal effect.

O=S(=O)(NCCNCC=Cc1ccc(Br)cc1)c1cccc2cnccc12
active: [1] 11.8 µM | [2] 11.8 µM | [3] 16.6 µM | [4] 16.6 µM | [5] 19.2 µM

CCC[C@H](Nc1nc(-c2ccc(NC(=O)NCC)c(OC)c2)ncc1C)c1cccnc1
active: [6] 0.093 µM | [1] 0.0105 µM | [2] 0.0187 µM | [7] 0.0118 µM | [8] 0.0137 µM | [3] 0.0066 µM

O=C(c1ccc(C=Cc2n[nH]c3ccccc23)cc1)N1CCNCC1
active: [6] 4.66 µM | [1] 4.18 µM | [3] 3.72 µM
inactive: [9] | [10]

CCC(C)SSc1ncc[nH]1 (stereo not given)
inactive: [6] | [10]
active: [9] 18.7 µM | [1] 20.9 µM | [2] 18.7 µM | [7] 3.72 µM | [4] 18.7 µM

C#CCN(C)CC1=Cc2ccccc2Oc2ccccc21
inactive: [6] | [1] | [8] | [10] | [5]

COc1cc2c(cc1Cc1cccc(Cl)c1F)c(=O)c(C(=O)O)cn2[C@H](CO)C(C)C
inactive: [6]

COc1ccc2nc3cc(Cl)ccc3c(Nc3cc(CN4CCCC4)c(O)c(CN4CCCC4)c3)c2n1
inactive: [6] | [9] | [10] | [4]

Cc1cccc2c1CC[C@H](CN1CCC(c3c(Cl)cccc3Cl)CC1)C[C@@H]2O
active: [7] 9.35 µM
inactive: [9] | [1] | [3]

Nc1nc(Cl)nc2c1ncn2[C@@H]1O[C@H](CO)[C@@H](O)[C@H]1F
inactive: [10]
active: [6] 0.0234 µM | [9] 0.0372 µM | [1] 0.001 µM | [2] 0.0296 µM | [7] 0.001 µM | [8] 0.0485 µM | [3] 0.001 µM

CO[C@H]1/C=C\O[C@@]2(C)Oc3c(C)c(O)c4c(O)c(c(C=NN5CCN(C6CCCC6)CC5)c(O)c4c3C2=O)NC(=O)C(C)=CC=C[C@H](C)[C@H](O)[C@@H](C)[C@@H](O)[C@@H](C)[C@H](OC(C)=O)[C@H]1C
active: [6] 0.523 µM | [9] 0.296 µM | [2] 0.0296 µM | [7] 0.0059 µM | [3] 0.001 µM | [10] 2.35 µM | [4] 0.0935 µM | [5] 0.0961 µM
inactive: [1]

O=c1[nH]c(=O)n([C@H]2C[C@@H](O)[C@@H](CO)O2)cc1C(F)(F)F
inactive: [10] | [4]
active: [6] 7.39 µM | [2] 3.72 µM | [7] 3.72 µM | [8] 3.06 µM | [3] 18.7 µM

CCOC(=O)c1c(CSc2ccccc2)n(C)c2cc(Br)c(O)c(CN(C)C)c12
inactive: [6] | [2] | [3] | [10]

CCN1CCC(n2cc(CNc3cc(Cl)c4ncc(C#N)c(Nc5ccc(F)c(Cl)c5)c4c3)nn2)CC1
inactive: [6] | [10]
active: [1] 18.7 µM | [8] 24.3 µM | [3] 23.5 µM | [4] 14.8 µM

Cc1csc(-c2nnc(Nc3ccc(Oc4ncccc4-c4ccnc(N)n4)cc3)c3ccccc23)c1
active: [1] 0.003 µM | [2] 14.8 µM | [7] 0.0037 µM
inactive: [10]
